Sampled rows, rich in hits. Any-hit rate of the full collection: about 1.6%.
KCNQ2 pot = potentiators of rat KCNQ2 potassium channel; 310,000 compounds, 0.54% hits; CHO-K1 KCNQ2, FluxOR thallium flux fluorescence; stronger effect = higher value; B-score at 10 µM; Potassium voltage-gated channel subfamily KQT member 2 (Rattus norvegicus), O88943;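 active = fluorescence ratio B-score at least 3 SD of library B-scores, with initial fluorescence B-score within 3 of them, cut at about 5.3 in these data; same plate scores as AID 2156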;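 note: B-score of peak minus minimum over baseline fluorescence ratio after K+ and Tl+ stimulus; positive B-score means potentiation of KCNQ2 with more thallium influx and brighter signal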
KCNQ2 block = rat KCNQ2 potassium channel inhibitors, primary screen, cell-based, CHO-K1, FluxOR thallium flux, B-score | Potassium voltage-gated channel subfamily KQT member 2 (Rattus norvegicus), O88943 | 20 min; stronger effect = lower value | B-score at 10 µM | 310,000 compounds, 1.1% hits | AID 2156, 2009;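 active = fluorescence ratio B-score at most minus 3 library SDs, with starting brightness B-score within 2 library SDs, cut at about -5.5 in these data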
The depositor's hits bear a star; i = inactive; . = no result shown.

SMILES	KCNQ2 pot	KCNQ2 block
COc1ccc(C(=O)NC2CCCc3c2cnn3-c2cc(F)cc(F)c2)c(OC)c1OC (stereo not given)	.	i
CC(=O)Nc1ccccc1NC(=O)C/C(C)=N/NC(=O)Cc1cccc2ccccc12	0.34	i
CCOC(=O)c1c(NC(=O)c2ccccc2C(=O)O)sc2c1CCC2	1.7	i
CCn1c(=O)c2cc(C(=O)N(C)c3cc(C)ccc3OC)sc2c2ccccc21	-6.4	-6.4*
COc1ccc(OC)c(CCNC(=O)c2ccc3c(c2)N(Cc2ccc(F)cc2)CCS3)c1	.	i
CN(Cc1ccccc1)C(=O)c1ccco1	0.04	i
COc1ccc(C(=O)NNC(=O)Cc2ccc([N+](=O)[O-])cc2)cc1	0.47	i
COc1ccc(S(=O)(=O)N2CCN(Cc3ccc(Cl)cc3)CC2)cc1	.	i
COc1ccc(C(CCN2CCCC(C)C2)c2c(OC)cc(OC)c3c(-c4ccccc4)cc(=O)oc23)cc1 (stereo not given)	-6	-6*
CSc1cccc(NC(=O)CCCNC(=O)c2ccc(Cl)cc2)c1	1.1	i
COc1ccccc1CNC(=O)c1cc2c(=O)[nH]c3ccccc3c2n1C	0.31	i
Cc1ccc(N(CC(=O)NCc2ccc(Cl)cc2)S(C)(=O)=O)cc1	0.34	i
CC1CCC(C(C)C)C(OC(=O)C2=C3c4ccccc4S(=O)(=O)N3CC2)C1 (stereo not given)	-6.1	-6.1*
CCOc1ccccc1NC(=O)C(NCCc1ccc(OC)cc1)c1ccccc1 (stereo not given)	.	i
C=CCOc1ccccc1CN1CCCN(C)CC1	.	i
Cc1cc(C(=O)OCC(=O)NCc2ccc(Cl)cc2)c(C)o1	0.73	i
O=C(NCc1cccc(Cl)c1)c1ccc(N2CC3CC(C2)c2cccc(=O)n2C3)c(NC(=O)c2cccnc2)c1 (stereo not given)	0.63	i
CCN1CCN(C(=O)CS(=O)Cc2nc(-c3cccc(C)c3)oc2C)CC1 (stereo not given)	.	i
CSc1n[nH]c(-c2sccc2OCc2ccc(C)cc2)n1	-6.1	-6.1*
CCCc1cc(=O)c2ccc(OC/C(C)=N/O)cc2o1	0.55	i
CCOC(=O)N1CCN(C(=O)c2cn(CC(C)C)c(=O)c3c2c2ccccc2n3C)CC1	.	i
O=C(Nc1nccs1)c1ccc(NC(=O)C2CC=CCC2C(=O)O)cc1 (stereo not given)	0.02	i
O=C(CSc1nc2ccccc2s1)N1c2ccccc2Sc2ccc(C(F)(F)F)cc21	-6.5	-6.5*
O=C(Nc1nc2c(s1)CCc1ccccc1-2)c1cccs1	0.02	i
OCCNCc1cc(Br)ccc1OCc1ccc(Cl)cc1	0.2	i
SMILES	KCNQ2 pot	KCNQ2 block
N#CCCN1CCN(CCC#N)CC1	.	i
COc1cc(NS(=O)(=O)c2ccc3c(c2)oc(=O)n3C)cc(OC)c1OC	.	i
Clc1cnc(Nc2cccnc2)c(Cl)c1	1.1	i
O=C(NCCc1cn2ccccc2n1)c1cc(COc2ccc3ncccc3c2)on1	-6	-6*
CCN(Cc1ccncc1)C(=O)c1ccccc1NS(=O)(=O)c1ccc(Br)cc1	1	i
O=C(CSc1nnc(-c2ccc(Cl)cc2)n1Cc1ccco1)Nc1ccc2c(c1)OCCO2	0.48	i
CCCN(/C=N/c1sc2c(c1C#N)CCCCC2)CCC	-7.9	-7.9*
CCCCCCn1c(C)nc2c(c1=O)c1nc3ccccc3nc1n2/N=C/c1ccco1	.	i
O=C(COc1ccccc1F)NCc1nc2ccccc2[nH]1	.	i
CC1CCc2c(sc3ncnc(SCC(=O)c4ccccc4)c23)C1 (stereo not given)	1.8	i
Cc1ccc(C2C(C#N)=C(N)SC(N)=C2C#N)o1	0.54	i
COc1cc(/C=N/NC(=O)Cc2ccccc2)ccc1Oc1ccc([N+](=O)[O-])cc1[N+](=O)[O-]	0.78	i
COc1cc(NC(=O)CSc2ncnc3sc4c(c23)CCCC4)c(C(=O)O)cc1OC	1.6	i
COc1cc(CNCc2ccccn2)ccc1OCC(N)=O	1.8	i
CC(=O)Nc1ccc(NC(=O)C(C)Oc2ccc(Cl)cc2Cl)cc1 (stereo not given)	0.1	i
Cc1cc(C)nc(N/N=C/c2cc(Br)ccc2O)n1	.	i
Cc1cc2cc(C(c3nnnn3CC3CCCO3)N3CCCc4ccccc43)c(=O)[nH]c2cc1C (stereo not given)	0.15	i
COc1ccc(C(=O)N2c3ccccc3C=CC2C#N)cc1 (stereo not given)	0.44	i
Cc1c(Cl)cccc1NC(=O)CN1CCC(C(O)(c2ccccc2)c2ccccc2)CC1	-6.2	-6.2*
CC(C)CCOP(=O)(c1ccc(N(C)C)cc1)C(O)c1c(Cl)cccc1Cl (stereo not given)	-5.6	-5.6*
COc1cc(C(=O)Nc2nc(-c3cccs3)cs2)cc(OC)c1OC	-7.1	-7.1*
COc1ccccc1NC(=O)CN1CCN(c2ccccc2F)CC1	-5.8	-5.8*
COc1ccc(OC)c(-c2cnc(OC(C)(C)C)nc2OC(C)(C)C)c1	-5.7	-5.7*
Cc1ccc2c(c1)-c1ncc(C(=O)c3cc(Br)ccc3O)cc1CO2	-7.4	-7.4*
CC(C)NC(=O)COc1coc(CN2CCN(C(=O)c3ccco3)CC2)cc1=O	0.39	i
SMILES	KCNQ2 pot	KCNQ2 block
CCOc1ccc(-c2nc(C#N)c(N3CCN(Cc4ccccc4)CC3)o2)cc1	-6.2	-6.2*
CCCCCC[C@@H]([C@@H](C)O)n1cnc2c(N)ncnc21	0.81	i
Cc1ccc(-c2cc(C(=O)NCc3ccccn3)c3ccccc3n2)cc1C	-6.1	-6.1*
Cc1ccc(S(=O)(=O)Cc2ccc(C(=O)N3CCN(c4cc(C)ccc4C)CC3)o2)cc1	0.55	i
CCOC(=O)N1CCN(c2nc(N(c3ccccc3)c3ccccc3)nc(-n3ccnc3)n2)CC1	-6	-6*
COC(=O)C1CCCN1C(=O)COc1ccc(Cl)cc1Br (stereo not given)	15*	i
Cc1cc(-c2ccc(S(=O)(=O)N(C)c3ccc(C)c(C)c3)s2)on1	-6.7	-6.7*
O=C(Nc1ccc2c(c1)N(S(=O)(=O)c1cccs1)CCC2)c1c(F)cccc1Cl	-6.4	-6.4*
CCN(CC)CCOC(=O)c1ccc(NC(=S)NC(=O)/C=C/c2ccco2)cc1	.	i
CCCC(=O)Nc1cc(C(=O)N(C)CC(OC)OC)ccc1S(=O)(=O)c1ccc(C)cc1	0.01	i
O=C(O)CCCC(=O)Nc1ccccc1C(=O)N1CCOCC1	.	i
C/C(=N\OCc1nc2ccccc2c(=O)n1/N=C/c1cc(C)cc([N+](=O)[O-])c1O)c1ccccc1	-8.3	-8.3*
Cc1c(CC(=O)N[C@@H](C)C(=O)O)c(=O)oc2cc3oc4c(c3cc12)CCCC4	.	i
Cc1ccnc(NS(=O)(=O)c2ccc(NC(=O)c3snnc3C)cc2)n1	.	i
O=C(O)CC1c2ccccc2CCN1S(=O)(=O)c1cccs1 (stereo not given)	.	i
COc1ccc(CCN(Cc2cc3cc(C)c(C)cc3nc2Cl)C(=O)C2CC2)cc1	-6.5	-6.5*
O=C(CCc1ccccc1)NC(=S)Nc1cc(C(F)(F)F)ccc1N1CCOCC1	-6.2	-6.2*
Nn1c(SCC(=O)Nc2ccccc2C(F)(F)F)nncc1=O	.	i
Nc1c2c(nc3ccc(Br)cc13)N(C1CCCCC1)CC2	-5.8	-5.8*
COc1ccccc1NC(=O)CSc1nnc2ccc(-c3ccccn3)nn12	1.1	i
